Hits are enriched below; roughly 4% of the tested compounds scored in any of these assays.
TWEAK Fn14 block = inhibitors of TWEAK-Fn14 interaction signaling; inhibition, % at 10 µM; hit rate 2% among 360,000; AID 1159606; TWEAK-stimulated Fn14 reporter cells, luciferase luminescence, 8 h; in the data active = inhibition above about 50%
HIF-2a inh = blocks HIF-2a reporter activity. 786-0 RCC cells HIF-2a reporter, luciferase luminescence, overnight. inhibition, % at 18.8 µM. hit rate 0.72% among 360,000;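 active = inhibition of the luminescence signal of 40% or more relative to plate controls, in a single-dose primary screen at 18.75 µM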
TROY NFkB inh = blocks TROY-dependent signaling in reporter cells | Q293 LMP1-TROYcd NF-kB luciferase reporter, 4 h | inhibition, % at 10 µM | hit rate 0.98% among 360,000 | AID 1347056;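 active = compounds whose plate-normalised and pattern-corrected inhibition of the luciferase reporter signal at the single screening dose is 50% or more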
Peg3 promoter = reduces Peg3 promoter-driven luciferase expression in HeLa. HeLa PEG-Prom luciferase reporter, luminescence, overnight. inhibition, % at 20 µM. hit rate 1.7% among 360,000. AID 588405;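 active = inhibition of at least 50% at 20 µM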
CF NFkB block = cystic fibrosis NF-kB activation inhibition. KKLEB NF-kB-GFP reporter, PAF-induced, GFP fluorescence overnight. inhibition, % at 5 µM. hit rate 0.86% among 360,000. AID 588850;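 active = at least 50% inhibition at 5 µM, scaled per plate between neutral and stimulator controls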;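 also: PAF is a Pseudomonas aeruginosa culture filtrate used as stimulus; plate controls were PAF-stimulated DMSO wells for no effect and unstimulated DMSO wells for full effect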
KKLEB tox = reduces viability of KKLEB cystic fibrosis airway cells | KKLEB CF airway cells viability, ATPlite luminescence, overnight; hits give low values; cells stimulated with P. aeruginosa culture filtrate | hit rate 0.36% among 360,000 | activity change (cytotoxicity), % at 5 µM;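 active = corrected activity change at or below -50% at 5 µM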
An asterisk follows results filed as active.

SMILES	TWEAK Fn14 block	HIF-2a inh	TROY NFkB inh	Peg3 promoter	CF NFkB block	KKLEB tox
O=Cc1ccc(Sc2nnc(-c3ccccc3)o2)c([N+](=O)[O-])c1	-20.5	16.3	-0.8	11.5	8.4	7.6
COCCCNC(=O)Cc1ccc(S(=O)(=O)N2CCOCC2)s1	9.9	10.5	-3.7	2.0	6.8	12.4
COCCNC(=O)Cn1nc(-c2ccccc2F)ccc1=O	50.6*	20.7	6.2	9.9	5.8	-0.2
O=C(NCc1cccnc1)c1ccc(-c2ccc(Cl)cc2)o1	-11.6	-28.9	-11.6	-22.9	-15.2	-15.3
C/C(=C\c1ccc(C(=O)O)cc1)c1ccc2c(c1)C(C)(C)CCC2(C)C	12.0	30.8	31.5	0.8	91.0*	-9.0
Nc1sc(-c2ccccc2)cc1-c1n[nH]c(=S)n1C1CCCCC1	18.7	20.4	-18.0	45.1	1.8	6.9
O=C1C=C(O)c2cccc(O)c2C1=O	1.5	-2.4	-0.6	14.1	-18.1	-4.9
CN(C)c1ccnc(Nc2ccccc2)c1C#N	3.2	4.3	10.2	8.5	0.0	6.0
N#C/C(=C(/O)c1ccc([N+](=O)[O-])o1)c1nc2ccccc2[nH]1	28.5	38.7	50.0*	76.7*	94.0*	-28.7
CC1CCN(c2nc3ccccc3n2CC(=O)c2ccccc2)CC1	6.9	12.6	-9.3	6.0	-19.3	-1.4
Cc1nnc(NCc2n[nH]c(=O)c3ccccc23)c2ccccc12	-35.0	-41.7	-33.1	106.4*	-8.8	4.5
CNC(=O)c1sccc1Oc1ccc(F)cc1[N+](=O)[O-]	5.7	15.1	4.4	-5.7	12.0	8.4
Cc1nc2cc(NC(=O)c3ccc(S(=O)(=O)N(C)c4ccccc4)cc3)ccc2o1	74.2*	-227.2	13.8	-188.5	2.1	6.2
CCc1nc2ccc(C(=O)NC3CCN(Cc4ccccc4)CC3)cn2c1N(C)Cc1cc2ccccc2s1	29.3	-4.0	36.2	93.5*	31.1	-8.5
COc1ccc2c(C)cc(SCC(=O)Nc3ccc(Cl)cn3)nc2c1	-2.2	20.2	8.8	24.5	51.6*	-52.5*
O=C(c1cc(S(=O)(=O)N2CCOCC2)ccc1F)N1CCCc2ccccc21	7.7	-17.8	7.4	3.1	-17.9	12.2
Cc1cc(C)nc(Sc2ncnc3c2oc2ccccc23)n1	55.5*	-121.5	-31.0	-70.9	31.5	-6.3
O=C(Cc1ccccc1)NC(Nc1cccc2ccccc12)C(Cl)(Cl)Cl (centres undefined)	11.7	8.1	56.4*	10.0	-2.3	6.4
COc1cc(CNC(C)C23CC4CC(CC(C4)C2)C3)ccc1OCC(=O)NC(C)(C)C (centres undefined)	-18.2	25.1	6.4	72.1*	9.5	-7.8
O=C1OC(c2ccc(O)cc2)(c2ccc(O)cc2)c2ccccc21	16.7	23.4	24.4	19.8	16.7	-15.1
Cc1ccc(N=N/C(=C\O)C(=O)c2ccc(Cl)cc2)cc1	-16.0	-220.0	-41.1	75.1*	76.2*	-56.9*
Cc1nc(-c2ccccc2)cn(O)c1=O	64.5*	1.7	5.9	4.4	-0.7	-5.1
Cc1sc(NC(=O)Cc2ccc3c(c2)OCO3)nc1-c1ccc2c(c1)CCN2C(=O)c1ccccc1F	50.9*	-26.3	-8.3	-19.3	18.4	4.2
COc1ccc(CNC(=O)CNS(=O)(=O)c2cccc(C#N)c2)cc1OC	26.6	20.9	-0.6	14.1	15.3	1.2
Cc1ccc2[nH]c(=O)c(CN(Cc3ccco3)S(=O)(=O)c3c(C)ccc4nsnc34)cc2c1	23.3	18.1	-4.6	19.1	11.8	3.9
SMILES	TWEAK Fn14 block	HIF-2a inh	TROY NFkB inh	Peg3 promoter	CF NFkB block	KKLEB tox
C=CCNC(=O)c1cc(-c2ccncc2)nc2c(C)cc(C)cc12	-8.1	12.4	84.2*	3.0	-16.4	-0.1
COC(=O)c1cc(Br)c(=O)n(-c2ccccc2OC)c1	3.8	9.5	8.4	2.9	-2.8	3.7
Cc1ccc(O)c(Cc2cc(C)cc(Cc3cc(C)ccc3O)c2O)c1	23.8	16.5	18.1	55.9*	21.4	6.2
O=C(CSCC(=O)N1CCCCC1)Nc1nc(-c2ccccc2)c(-c2ccccc2)s1	51.5*	-20.0	7.6	14.4	-8.3	-11.4
Cc1ccc(-n2nnc(-c3nccn3C)n2)cc1	75.8*	-26.4	30.9	-44.4	-39.6	-5.9
C[C@@H]1CN([C@H](C)CO)C(=O)c2c(c3ccccc3n2C)-c2ccccc2CO[C@H]1CN(C)Cc1ccc(C(F)(F)F)cc1	22.9	-69.2	14.7	58.8*	10.0	-8.0
Clc1ccc2nc(-c3ccco3)c(Cc3ccccc3)n2c1	28.5	7.3	-0.3	-20.8	37.3	-7.0
CN(C)c1ccc(C(O)Cc2nc3ccccc3n2C)cc1 (centres undefined)	73.8*	-235.0	79.3*	-143.0	-2.2	-11.8
N#Cc1cc(-c2ccccc2)nc(Oc2ccccc2)n1	61.3*	23.1	48.5	24.2	14.1	1.7
CSc1nnc(CCNS(=O)(=O)c2ccccc2Br)n1C	-8.6	8.6	3.0	10.3	-10.4	3.3
COc1ccccc1/C=N/NC(=O)CSc1ccc2ccccc2n1	52.0*	-106.0	48.7	-71.4	7.3	-4.9
CCOc1ccc2nc(Nc3nc(CSc4nnnn4-c4ccccc4)cc(=O)[nH]3)nc(C)c2c1	22.4	9.8	1.7	-19.3	13.7	-9.5
O=C(Oc1ccc2ccccc2c1Br)N1CCCCCC1	64.5*	-131.1	66.5*	-182.1	-7.4	-13.4
O=C(NCCOc1ccccc1)c1ccccc1Cl	43.7	-163.2	-16.4	-168.7	-9.0	12.6
COc1ccc2c(CC(=O)Nc3ncc(C)s3)coc2c1	34.8	-238.2	7.5	65.5*	25.5	-7.3
C[C@H](CO)N1C[C@H](C)[C@H](CN(C)Cc2ccncc2)Oc2ncc(Br)cc2C1=O	-1.3	-1.6	8.1	-5.1	3.3	6.1
CN(C)CCNCCCNc1c2ccccc2nc2cccc([N+](=O)[O-])c12	-25.8	-16.6	-22.1	98.3*	-75.1	-15.5
O=C(Nc1sc2c(c1C(=O)O)CCCC2)c1cccc(Cl)c1	33.8	-291.9	-17.7	-261.4	11.4	-3.7
